Data from PubChem BioAssay (NCI).
About 83,000 compounds went through this panel and 20% of them were active in at least one assay; those are over-represented in the sample as a whole.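 The test compound was applied at a single concentration to cells in 96-well plates for 48 hours, and percent growth was recorded.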 Activity calls are given as the source filed them. How the source made its calls: active means growth percent below 10; inactive means the rest.

tested on: SK-MEL-2 melanoma; experiment: NCI-60 one-dose screen, 48 h (100 = growth as untreated, 0 = no growth, -100 = all killed); settings: 10 µM unless noted

Structure (SMILES) | growth
O=C1C=CC(=O)N1c1ccc2c(c1)Cc1cc(F)ccc1-2 | 107% (inactive)
OCCN1CCN(c2nc(Nc3ccc(-c4nc5ccccc5[nH]4)cc3)c3cn[nH]c3n2)CC1 | -83.6% (active)
COc1cc(-c2nc3ccccc3[nH]2)ccc1OCC(=O)N=Nc1c(O)[nH]c2ccc(Cl)cc12 | -47.4% (active)
CC(=O)Oc1ccc(Cl)cc1CN(C(C)=O)C1CCCCC1 | 112% (inactive)
COc1cc(Nc2cc(C)nc(N3CCN(c4ccnc5cc(Cl)ccc45)CC3)n2)cc(OC)c1 | 26% (inactive)
CCN1CCN(c2nc(NCCNc3ccnc4cc(Cl)ccc34)c3ccccc3n2)CC1 | -71.4% (active)
CSc1nc(NCCO)c(C#N)c(-c2cccc([N+](=O)[O-])c2)n1 | 113% (inactive)
CN1CCN=C1c1ccc(NC(=O)c2ccc(C(=O)Nc3ccc(C4=NCCN4C)cc3)cc2)cc1 | 121% (inactive)
OCCNc1nccc(N2CCN(c3ccnc4cc(Cl)ccc34)CC2)n1 | 84.1% (inactive)
CCCCn1cnc2c(Sc3c([N+](=O)[O-])ncn3C)nc(N)nc21 | 112% (inactive)
COc1ccc(C(=S)N2CCN(c3cccc(Cl)c3)CC2)cc1 | 80.4% (inactive)
COc1ccc(-c2cc(=O)c3c(OC)c4ccoc4cc3o2)cc1 | 131% (inactive)
COc1ccc(CN2c3ccccc3Oc3ccccc32)cc1F | 10% (inactive)
C=CC(=O)Nc1cccc(-c2nc(SC)nc(NCCc3ccc(OC)c(OC)c3)c2C#N)c1 | 65.7% (inactive)
CC[C@H]1OC(=O)[C@H](C)[C@@H](O[C@H]2C[C@@](C)(OC)[C@@H](O)[C@H](C)O2)[C@H](C)[C@@H](O[C@@H]2O[C@H](C)C[C@H](N(C)C)[C@H]2O)[C@](C)(O)C[C@H](C)CN(C)[C@H](C)[C@@H](O)[C@]1(C)O | 117% (inactive)
Cc1nc(Nc2ccc(F)c(Cl)c2)sc1C(=O)O | 10.7% (inactive)
Cc1cc(Nc2ccc(C)c(Cl)c2)n2nc(C(F)(F)F)nc2n1 | 60.8% (inactive)
CCOc1cc2c(cc1OCC)C(c1cc(OC)c(O)cc1Cl)NCC2 (stereo not given) | 113% (inactive)
COc1ccc(CCNc2nc(SC)nc(-c3cccc([N+](=O)[O-])c3)c2C#N)cc1OC | 98.6% (inactive)
NC(=NCCCOc1ccc(Cl)cc1)Nc1ccc(C(F)(F)F)cc1 | 41.3% (inactive)
NC(=NCCCC1(c2ccccc2)CCCC1)Nc1ccc(Cl)cc1 | 35.3% (inactive)
O=C1c2cc3c(cc2-c2c1c1cc(F)c(F)cc1c(=O)n2CCCn1ccnc1)OCO3 | -11.2% (active)
CSc1ccc(-c2ccccc(=O)c2O)cc1 | 15.2% (inactive)
O=c1nc2oc3ccc4ccccc4c3cc-2s1 | 31.9% (inactive)
O=C1c2ccccc2OC=C(c2ccccc2)N1CCCCNc1ccc(S(=O)(=O)Nc2ncccn2)cc1 | 99.1% (inactive)
C=C(C)C(=O)Nc1ccc(NC(C)C)cc1 | 53.5% (inactive)
COc1cccc2c1C(=O)c1c(O)c3c(c(O)c1C2=O)C[C@](O)(C(=O)CO)C[C@H]3O[C@@H]1C[C@@H](NC(=O)CCCCCN(C)C2(c3ccc(F)cc3)CC3CCC2C3)[C@H](O)[C@@H](C)O1 (stereo not given in full) | 73.5% (inactive)

tested on: EKVX NSCLC; experiment: as above; settings: 10 µM unless noted

Structure (SMILES) | growth
C=CCSSc1ncnc2c1ncn2C1OC(CO)C(O)C1O (stereo not given) | 91.9% (inactive)
COc1cccc(/C=N/NC(=O)c2ccccc2Nc2ccnc(C(F)(F)F)c2)c1O | 10.5% (inactive)
C=CCSSC1N=CNc2nc[nH]c21 (stereo not given) | 93.8% (inactive)
CCCCCCN(CCCCCC)C(=N)c1ccnc2ccccc12 | 84.5% (inactive)
O=C(N/N=C/c1ccccc1O)c1ccccc1Nc1ccnc(C(F)(F)F)c1 | 3.03% (active)

tested on: SN12C renal; experiment: as above; settings: 10 µM unless noted

Structure (SMILES) | growth
O=C1C=CC(=O)N1c1ccc2c(c1)Cc1cc(F)ccc1-2 | 94.6% (inactive)
COc1cc(-c2nc3ccccc3[nH]2)ccc1OCC(=O)N=Nc1c(O)[nH]c2ccc(Cl)cc12 | -73.4% (active)
CC(=O)Oc1ccc(Cl)cc1CN(C(C)=O)C1CCCCC1 | 97.3% (inactive)
C=CCSSc1ncnc2c1ncn2C1OC(CO)C(O)C1O (stereo not given) | 76.2% (inactive)
COc1cc(Nc2cc(C)nc(N3CCN(c4ccnc5cc(Cl)ccc45)CC3)n2)cc(OC)c1 | 0.314% (active)
CCN1CCN(c2nc(NCCNc3ccnc4cc(Cl)ccc34)c3ccccc3n2)CC1 | -5.71% (active)
COc1ccc(C(=O)c2sc3nc4c(c(-c5cccnc5)c3c2N)CCCC4)cc1OC | 69.8% (inactive)
CSc1nc(NCCO)c(C#N)c(-c2cccc([N+](=O)[O-])c2)n1 | 90.4% (inactive)
CN1CCN=C1c1ccc(NC(=O)c2ccc(C(=O)Nc3ccc(C4=NCCN4C)cc3)cc2)cc1 | 98.1% (inactive)
OCCNc1nccc(N2CCN(c3ccnc4cc(Cl)ccc34)CC2)n1 | 84.5% (inactive)
COc1ccc(C(=O)c2sc3nc(C)cc(C)c3c2N)cc1OC | 102% (inactive)
COc1cccc(/C=N/NC(=O)c2ccccc2Nc2ccnc(C(F)(F)F)c2)c1O | 21.2% (inactive)
C=CCSSC1N=CNc2nc[nH]c21 (stereo not given) | 72.9% (inactive)
CCCCn1cnc2c(Sc3c([N+](=O)[O-])ncn3C)nc(N)nc21 | 97.6% (inactive)
Fc1ccc(CNc2cccc3[nH]c(C(F)(F)F)nc23)cc1 | 72.4% (inactive)
CCCCCCN(CCCCCC)C(=N)c1ccnc2ccccc12 | 71.9% (inactive)
COc1ccc(C(=S)N2CCN(c3cccc(Cl)c3)CC2)cc1 | 103% (inactive)

Structure (SMILES) | growth
O=C(N/N=C/c1ccccc1O)c1ccccc1Nc1ccnc(C(F)(F)F)c1 | 26.8% (inactive)
COc1ccc(-c2cc(=O)c3c(OC)c4ccoc4cc3o2)cc1 | 93.8% (inactive)
C=CC(=O)Nc1cccc(-c2nc(SC)nc(NCCc3ccc(OC)c(OC)c3)c2C#N)c1 | 47.6% (inactive)
CC[C@H]1OC(=O)[C@H](C)[C@@H](O[C@H]2C[C@@](C)(OC)[C@@H](O)[C@H](C)O2)[C@H](C)[C@@H](O[C@@H]2O[C@H](C)C[C@H](N(C)C)[C@H]2O)[C@](C)(O)C[C@H](C)CN(C)[C@H](C)[C@@H](O)[C@]1(C)O | 93.9% (inactive)
O=C(Nc1cccc2[nH]c(C(F)(F)F)nc12)c1ccc(-n2cnnn2)cc1 | 108% (inactive)
Cc1cc(Nc2ccc(C)c(Cl)c2)n2nc(C(F)(F)F)nc2n1 | 22.1% (inactive)
CCOc1cc2c(cc1OCC)C(c1cc(OC)c(O)cc1Cl)NCC2 (stereo not given) | 96.7% (inactive)
COc1ccc(CCNc2nc(SC)nc(-c3cccc([N+](=O)[O-])c3)c2C#N)cc1OC | 84% (inactive)
FC(F)(F)c1nc2c(NCc3ccc(-c4ccccc4)cc3)cccc2[nH]1 | 88.4% (inactive)
CCN(CC)c1ccc(-c2cc(-c3cc(OC)c(OC)c(OC)c3)nc(N3CCOCC3)c2C#N)cc1 | 36.4% (inactive)
O=C1c2cc3c(cc2-c2c1c1cc(F)c(F)cc1c(=O)n2CCCn1ccnc1)OCO3 | -1.14% (active)
CSc1ccc(-c2ccccc(=O)c2O)cc1 | 11.9% (inactive)
O=c1nc2oc3ccc4ccccc4c3cc-2s1 | 41.1% (inactive)
O=C1c2ccccc2OC=C(c2ccccc2)N1CCCCNc1ccc(S(=O)(=O)Nc2ncccn2)cc1 | 99.1% (inactive)
C=C(C)C(=O)Nc1ccc(NC(C)C)cc1 | 121% (inactive)
N#Cc1cnn(-c2nc3c(Cl)cccc3s2)c1N | 88.5% (inactive)
